Assay results reported in the supplement of paper PMC4466140.

Target: AgAbp1
Experiment: SPOT peptide array binding signal intensity (averaged, normalized) (arbitrary units (background-subtracted, floor 0; scale differs between SH3 domains)); higher = stronger binding of the SH3 domain to the peptide
Method in brief: (§1)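 To measure binding, SH3 domains from four yeast species were fused to GST, expressed in E. coli BL21(DE3) and purified on glutathione Sepharose. Each domain was incubated at 10 μg/ml overnight at 4°C on cellulose membranes with synthetic 15-mer peptides whose cysteines were replaced by serines. Anti-GST antibody, an HRP anti-mouse secondary and luminol were used for detection, and images were quantified with Genespotter. Reported binding signal is normalized, background-subtracted spot intensity averaged over replicates, in arbitrary units that differ between domains.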

Binder	SPOT peptide array binding signal intensity
EEEEEHPPLPARRKS	≤ 0
NENKKLPPAPTVFGL	≤ 0

Target: AgBbc1
Experiment: as above
Method in brief: as §1

Binder	SPOT peptide array binding signal intensity
EEEEEHPPLPARRKS	23.2
NENKKLPPAPTVFGL	≤ 0

Target: AgBem1-D1
Experiment: as above
Method in brief: as §1

Binder	SPOT peptide array binding signal intensity
EEEEEHPPLPARRKS	≤ 0
NENKKLPPAPTVFGL	≤ 0

Target: AgBzz1-D1
Experiment: as above
Method in brief: as §1

Binder	SPOT peptide array binding signal intensity
EEEEEHPPLPARRKS	9
NENKKLPPAPTVFGL	27

Target: AgBzz1-D2
Experiment: as above
Method in brief: as §1

Binder	SPOT peptide array binding signal intensity
EEEEEHPPLPARRKS	27.5
NENKKLPPAPTVFGL	35

Target: AgCyk3
Experiment: as above
Method in brief: as §1

Binder	SPOT peptide array binding signal intensity
EEEEEHPPLPARRKS	≤ 0
NENKKLPPAPTVFGL	≤ 0

Target: AgFus1
Experiment: as above
Method in brief: as §1

Binder	SPOT peptide array binding signal intensity
EEEEEHPPLPARRKS	≤ 0
NENKKLPPAPTVFGL	≤ 0

Target: AgHof1
Experiment: as above
Method in brief: as §1

Binder	SPOT peptide array binding signal intensity
EEEEEHPPLPARRKS	3
NENKKLPPAPTVFGL	19.5

Target: AgHse1
Experiment: as above
Method in brief: as §1

Binder	SPOT peptide array binding signal intensity
EEEEEHPPLPARRKS	3.5
NENKKLPPAPTVFGL	72

Target: AgLsb1
Experiment: as above
Method in brief: as §1

Binder	SPOT peptide array binding signal intensity
EEEEEHPPLPARRKS	20.5
NENKKLPPAPTVFGL	≤ 0

Target: AgLsb4
Experiment: as above
Method in brief: as §1

Binder	SPOT peptide array binding signal intensity
EEEEEHPPLPARRKS	7880
NENKKLPPAPTVFGL	25

Target: AgMyo5
Experiment: as above
Method in brief: as §1

Binder	SPOT peptide array binding signal intensity
EEEEEHPPLPARRKS	0.5
NENKKLPPAPTVFGL	≤ 0

Target: AgNbp2
Experiment: as above
Method in brief: as §1

Binder	SPOT peptide array binding signal intensity
EEEEEHPPLPARRKS	≤ 0
NENKKLPPAPTVFGL	≤ 0

Target: AgRvs167
Experiment: as above
Method in brief: as §1

Binder	SPOT peptide array binding signal intensity
EEEEEHPPLPARRKS	61
NENKKLPPAPTVFGL	6.17

Target: AgSho1
Experiment: as above
Method in brief: as §1

Binder	SPOT peptide array binding signal intensity
EEEEEHPPLPARRKS	8
NENKKLPPAPTVFGL	1550

Target: AgSla1-D1-D2
Experiment: as above
Method in brief: as §1

Binder	SPOT peptide array binding signal intensity
EEEEEHPPLPARRKS	4.5
NENKKLPPAPTVFGL	4

Target: AgSla1-D3
Experiment: as above
Method in brief: as §1

Binder	SPOT peptide array binding signal intensity
EEEEEHPPLPARRKS	≤ 0
NENKKLPPAPTVFGL	1.5

Target: CaAbp1-D1
Experiment: as above
Method in brief: as §1

Binder	SPOT peptide array binding signal intensity
EEEEEHPPLPARRKS	8.5
NENKKLPPAPTVFGL	≤ 0

Target: CaAbp1-D2
Experiment: as above
Method in brief: as §1

Binder	SPOT peptide array binding signal intensity
EEEEEHPPLPARRKS	≤ 0
NENKKLPPAPTVFGL	3

Target: CaBbc1
Experiment: as above
Method in brief: as §1

Binder	SPOT peptide array binding signal intensity
EEEEEHPPLPARRKS	50.5
NENKKLPPAPTVFGL	≤ 0

Target: CaBem1-D1
Experiment: as above
Method in brief: as §1

Binder	SPOT peptide array binding signal intensity
EEEEEHPPLPARRKS	≤ 0
NENKKLPPAPTVFGL	≤ 0

Target: CaBzz1-D1
Experiment: as above
Method in brief: as §1

Binder	SPOT peptide array binding signal intensity
EEEEEHPPLPARRKS	≤ 0
NENKKLPPAPTVFGL	3.5

Target: CaBzz1-D2
Experiment: as above
Method in brief: as §1

Binder	SPOT peptide array binding signal intensity
EEEEEHPPLPARRKS	≤ 0
NENKKLPPAPTVFGL	1.5

Target: CaCyk3
Experiment: as above
Method in brief: as §1

Binder	SPOT peptide array binding signal intensity
EEEEEHPPLPARRKS	≤ 0
NENKKLPPAPTVFGL	≤ 0

Target: CaFus1
Experiment: as above
Method in brief: as §1

Binder	SPOT peptide array binding signal intensity
EEEEEHPPLPARRKS	9.5
NENKKLPPAPTVFGL	36.5

Target: CaHof1
Experiment: as above
Method in brief: as §1

Binder	SPOT peptide array binding signal intensity
EEEEEHPPLPARRKS	8.5
NENKKLPPAPTVFGL	0.25

Target: CaHse1
Experiment: as above
Method in brief: as §1

Binder	SPOT peptide array binding signal intensity
EEEEEHPPLPARRKS	13
NENKKLPPAPTVFGL	≤ 0

Target: CaLsb1
Experiment: as above
Method in brief: as §1

Binder	SPOT peptide array binding signal intensity
EEEEEHPPLPARRKS	10.8
NENKKLPPAPTVFGL	1.5

Target: CaLsb4
Experiment: as above
Method in brief: as §1

Binder	SPOT peptide array binding signal intensity
EEEEEHPPLPARRKS	5520
NENKKLPPAPTVFGL	≤ 0

Target: CaMyo5
Experiment: as above
Method in brief: as §1

Binder	SPOT peptide array binding signal intensity
EEEEEHPPLPARRKS	1.75
NENKKLPPAPTVFGL	≤ 0

Target: CaNbp2
Experiment: as above
Method in brief: as §1

Binder	SPOT peptide array binding signal intensity
EEEEEHPPLPARRKS	≤ 0
NENKKLPPAPTVFGL	≤ 0

Target: CaRvs167
Experiment: as above
Method in brief: as §1

Binder	SPOT peptide array binding signal intensity
EEEEEHPPLPARRKS	408
NENKKLPPAPTVFGL	1.17

Target: CaRvs167-3
Experiment: as above
Method in brief: as §1

Binder	SPOT peptide array binding signal intensity
EEEEEHPPLPARRKS	6.5
NENKKLPPAPTVFGL	≤ 0

Target: CaSho1
Experiment: as above
Method in brief: as §1

Binder	SPOT peptide array binding signal intensity
EEEEEHPPLPARRKS	≤ 0
NENKKLPPAPTVFGL	398

Target: CaSla1-D1-D2
Experiment: as above
Method in brief: as §1

Binder	SPOT peptide array binding signal intensity
EEEEEHPPLPARRKS	≤ 0
NENKKLPPAPTVFGL	≤ 0

Target: CaSla1-D3
Experiment: as above
Method in brief: as §1

Binder	SPOT peptide array binding signal intensity
EEEEEHPPLPARRKS	≤ 0
NENKKLPPAPTVFGL	3.5

Target: ScAbp1
Experiment: as above
Method in brief: as §1

Binder	SPOT peptide array binding signal intensity
EEEEEHPPLPARRKS	≤ 0
NENKKLPPAPTVFGL	≤ 0

Target: ScBbc1
Experiment: as above
Method in brief: as §1

Binder	SPOT peptide array binding signal intensity
EEEEEHPPLPARRKS	6.25
NENKKLPPAPTVFGL	≤ 0

Target: ScBem1-D1
Experiment: as above
Method in brief: as §1

Binder	SPOT peptide array binding signal intensity
EEEEEHPPLPARRKS	0.5
NENKKLPPAPTVFGL	1

Target: ScBzz1-D1
Experiment: as above
Method in brief: as §1

Binder	SPOT peptide array binding signal intensity
EEEEEHPPLPARRKS	16
NENKKLPPAPTVFGL	11

Target: ScBzz1-D2
Experiment: as above
Method in brief: as §1

Binder	SPOT peptide array binding signal intensity
EEEEEHPPLPARRKS	27.5
NENKKLPPAPTVFGL	6

Target: ScCyk3
Experiment: as above
Method in brief: as §1

Binder	SPOT peptide array binding signal intensity
EEEEEHPPLPARRKS	≤ 0
NENKKLPPAPTVFGL	1

Target: ScFus1
Experiment: as above
Method in brief: as §1

Binder	SPOT peptide array binding signal intensity
EEEEEHPPLPARRKS	4
NENKKLPPAPTVFGL	8

Target: ScHof1
Experiment: as above
Method in brief: as §1

Binder	SPOT peptide array binding signal intensity
EEEEEHPPLPARRKS	4.25
NENKKLPPAPTVFGL	6

Target: ScHse1
Experiment: as above
Method in brief: as §1

Binder	SPOT peptide array binding signal intensity
EEEEEHPPLPARRKS	≤ 0
NENKKLPPAPTVFGL	6.5

Target: ScLsb1
Experiment: as above
Method in brief: as §1

Binder	SPOT peptide array binding signal intensity
EEEEEHPPLPARRKS	444
NENKKLPPAPTVFGL	≤ 0

Target: ScLsb2
Experiment: as above
Method in brief: as §1

Binder	SPOT peptide array binding signal intensity
EEEEEHPPLPARRKS	17
NENKKLPPAPTVFGL	≤ 0

Target: ScLsb3
Experiment: as above
Method in brief: as §1

Binder	SPOT peptide array binding signal intensity
EEEEEHPPLPARRKS	9930
NENKKLPPAPTVFGL	≤ 0

Target: ScLsb4
Experiment: as above
Method in brief: as §1

Binder	SPOT peptide array binding signal intensity
EEEEEHPPLPARRKS	3690
NENKKLPPAPTVFGL	6

Target: ScMyo3
Experiment: as above
Method in brief: as §1

Binder	SPOT peptide array binding signal intensity
EEEEEHPPLPARRKS	≤ 0
NENKKLPPAPTVFGL	≤ 0

Target: ScMyo5
Experiment: as above
Method in brief: as §1

Binder	SPOT peptide array binding signal intensity
EEEEEHPPLPARRKS	≤ 0
NENKKLPPAPTVFGL	≤ 0

Target: ScNbp2
Experiment: as above
Method in brief: as §1

Binder	SPOT peptide array binding signal intensity
EEEEEHPPLPARRKS	≤ 0
NENKKLPPAPTVFGL	≤ 0

Target: ScPex13
Experiment: as above
Method in brief: as §1

Binder	SPOT peptide array binding signal intensity
EEEEEHPPLPARRKS	656
NENKKLPPAPTVFGL	254

Target: ScRvs167
Experiment: as above
Method in brief: as §1

Binder	SPOT peptide array binding signal intensity
EEEEEHPPLPARRKS	1940
NENKKLPPAPTVFGL	0.167

Target: ScSho1
Experiment: as above
Method in brief: as §1

Binder	SPOT peptide array binding signal intensity
EEEEEHPPLPARRKS	≤ 0
NENKKLPPAPTVFGL	2310

Target: ScSla1-D1-D2
Experiment: as above
Method in brief: as §1

Binder	SPOT peptide array binding signal intensity
EEEEEHPPLPARRKS	102
NENKKLPPAPTVFGL	≤ 0

Target: ScSla1-D3
Experiment: as above
Method in brief: as §1

Binder	SPOT peptide array binding signal intensity
EEEEEHPPLPARRKS	≤ 0
NENKKLPPAPTVFGL	4.5

Target: SpAbp1-D1
Experiment: as above
Method in brief: as §1

Binder	SPOT peptide array binding signal intensity
EEEEEHPPLPARRKS	≤ 0
NENKKLPPAPTVFGL	≤ 0

Target: SpBbc1
Experiment: as above
Method in brief: as §1

Binder	SPOT peptide array binding signal intensity
EEEEEHPPLPARRKS	1.5
NENKKLPPAPTVFGL	4.5

Target: SpBzz1-D1
Experiment: as above
Method in brief: as §1

Binder	SPOT peptide array binding signal intensity
EEEEEHPPLPARRKS	17
NENKKLPPAPTVFGL	126

Target: SpBzz1-D2
Experiment: as above
Method in brief: as §1

Binder	SPOT peptide array binding signal intensity
NENKKLPPAPTVFGL	0.25

Target: SpCyk3
Experiment: as above
Method in brief: as §1

Binder	SPOT peptide array binding signal intensity
NENKKLPPAPTVFGL	2.5

Target: SpHof1
Experiment: as above
Method in brief: as §1

Binder	SPOT peptide array binding signal intensity
NENKKLPPAPTVFGL	49.8

Target: SpHof1-2
Experiment: as above
Method in brief: as §1

Binder	SPOT peptide array binding signal intensity
NENKKLPPAPTVFGL	344

Target: SpHof1-3
Experiment: as above
Method in brief: as §1

Binder	SPOT peptide array binding signal intensity
NENKKLPPAPTVFGL	166

Target: SpHse1
Experiment: as above
Method in brief: as §1

Binder	SPOT peptide array binding signal intensity
NENKKLPPAPTVFGL	71.8

Target: SpLsb1
Experiment: as above
Method in brief: as §1

Binder	SPOT peptide array binding signal intensity
NENKKLPPAPTVFGL	0.5

Target: SpLsb4
Experiment: as above
Method in brief: as §1

Binder	SPOT peptide array binding signal intensity
NENKKLPPAPTVFGL	≤ 0

Target: SpMyo1
Experiment: as above
Method in brief: as §1

Binder	SPOT peptide array binding signal intensity
NENKKLPPAPTVFGL	≤ 0

Target: SpNbp2
Experiment: as above
Method in brief: as §1

Binder	SPOT peptide array binding signal intensity
NENKKLPPAPTVFGL	≤ 0

Target: SpPex13
Experiment: as above
Method in brief: as §1

Binder	SPOT peptide array binding signal intensity
NENKKLPPAPTVFGL	≤ 0

Target: SpRvs167
Experiment: as above
Method in brief: as §1

Binder	SPOT peptide array binding signal intensity
NENKKLPPAPTVFGL	0.333

Target: SpSla1-D1-D2
Experiment: as above
Method in brief: as §1

Binder	SPOT peptide array binding signal intensity
NENKKLPPAPTVFGL	8

Target: SpSla1-D3
Experiment: as above
Method in brief: as §1

Binder	SPOT peptide array binding signal intensity
NENKKLPPAPTVFGL	1.5
